From the supplement of paper PMC11732987, “Enantioselective OTUD7B fragment discovery through chemoproteomics screening and high-throughput optimisation” (Communications Chemistry, 2025)
A number with no mark means an inactive call.

target: USP14 (UniProt P54578); assay: log2 ratio of Biotin-Ahx-Ub-VS probe labelling (fragment/DMSO); higher = less target engagement (more negative = stronger competition), active = hit call of the paper (q ≤ 0.05, log2 ratio ≤ -1); conditions: compound concentration: 200 uM; treatment time: 3 h
Description: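 Competitive ABPP in HEK293T cell lysate. Lysates were treated with each chloroacetamide fragment at 200 µM for 3 h, then with Biotin-Ahx-Ub-VS (0.5 µM, 1 h), NeutrAvidin-enriched and analysed by diaPASEF LC-MS/MS. Protein LFQ was median-normalised; average log2 ratio is fragment/DMSO from an unpaired t-test (n=3 treated, n=44 DMSO). Hits: q ≤ 0.05, log2 ratio ≤ -1, unique peptides ≥ 2.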

Chain of USP14 (P54578 whole entry, the tested form may be a part): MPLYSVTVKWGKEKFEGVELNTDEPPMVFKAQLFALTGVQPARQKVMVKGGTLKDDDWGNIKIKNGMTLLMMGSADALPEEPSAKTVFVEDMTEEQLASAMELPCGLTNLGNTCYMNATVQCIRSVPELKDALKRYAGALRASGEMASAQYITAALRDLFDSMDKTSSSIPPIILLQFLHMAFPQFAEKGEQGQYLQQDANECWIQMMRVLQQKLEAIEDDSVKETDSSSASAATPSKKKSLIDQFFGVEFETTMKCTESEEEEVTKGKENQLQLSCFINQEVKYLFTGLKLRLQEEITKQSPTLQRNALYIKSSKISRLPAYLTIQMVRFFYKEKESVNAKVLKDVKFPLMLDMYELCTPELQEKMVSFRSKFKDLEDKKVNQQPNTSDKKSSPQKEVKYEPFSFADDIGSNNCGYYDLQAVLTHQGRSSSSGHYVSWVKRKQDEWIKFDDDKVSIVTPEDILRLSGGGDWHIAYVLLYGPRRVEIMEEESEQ

| SMILES | log2 ratio of Biotin-Ahx-Ub-VS probe labelling |
| --- | --- |
| Cc1cc(CC(C)NC(=O)CCl)n[nH]1 (stereo not given) | -0.00618 |
| CC1(NC(=O)CCl)CCS(=O)(=O)C1 (stereo not given) | -0.815 |
| Cl.O=C(CCl)NC1(c2ncccn2)CCC1 | 0.108 |
| Cc1ccc(CN(C)C(=O)CCl)o1 | -0.0502 |
| CCN1C(=O)C2CN(C(=O)CCl)CCN2C1=O (stereo not given) | -0.176 |
| O=C(CCl)N1CCCN(C(=O)c2ccc(Cl)cc2)CC1 | -0.452 |
| CCc1c[nH]c(CNC(=O)CCl)n1.Cl | -0.5 |
| CC(NC(=O)CCl)c1csc(-c2ccccc2)n1.Cl (stereo not given) | -0.367 |
| CN1C(=O)c2ccc(NC(=O)CCl)cc2C1=O | -0.292 |
| O=C(CCl)NC1CCC2(CC1)OCCO2 | -0.308 |
| O=C(CCl)N1CCC(C(O)c2ccc(F)cc2)CC1 (stereo not given) | -0.0836 |
| Cc1ccc(N(C(=O)CCl)C2C=CS(=O)(=O)C2)cc1 (stereo not given) | -0.0859 |
| CN(C(=O)CCl)c1nc2ccccc2s1 | -0.178 |
| Cc1cc(C(=O)NC2CCN(C(=O)CCl)CC2)no1 | -0.31 |
| Cc1c(C#N)c(NC(=O)CCl)n(Cc2ccco2)c1C | -0.314 |
| Cc1ccccc1CN(C)C(=O)CCl | -0.81 |
| O=C(CCl)N1CCC(S(=O)(=O)c2ccc(F)cc2)CC1 | -0.0146 |
| CC(C)n1nccc1NC(=O)CCl | -0.146 |
| Cc1cccn2cc(CCNC(=O)CCl)nc12.Cl | -0.461 |
| O=C(CCl)N1CCN(C(=O)Nc2ccccc2)CC1 | 0.127 |

| SMILES | log2 ratio of Biotin-Ahx-Ub-VS probe labelling |
| --- | --- |
| O=C(CCl)NCc1ccc(Cl)cc1 | -0.109 |
| Cc1cccc(N(CCC#N)C(=O)CCl)c1C | 0.0267 |
| O=C(CCl)Nc1nnc(CC(F)(F)F)o1 | -0.206 |
| O=C(CCl)N1CCC[C@@H]1c1ccon1 | -0.652 |
| Cl.O=C(CCl)NCCN1CCc2ccccc21 | -0.483 |
| Cl.O=C(CCl)N[C@H]1C[C@@H](n2cccn2)C1 | -0.208 |
| O=C(CCl)Nc1ccc(N2CCCC2=O)cc1 | -0.139 |
| Cn1cc(CN(Cc2ccc(Cl)cc2)C(=O)CCl)cn1 | -1.03 (active) |
| Cl.O=C(CCl)N1CCN(Cc2ccccc2)CC1 | -0.745 |
| CCN(C(=O)CCl)C1CCS(=O)(=O)C1 (stereo not given) | -0.155 |
| Cl.Cn1ncc2c1CC(NC(=O)CCl)CC2 (stereo not given) | 0.136 |
| CN(CCC(O)c1ccc(Br)cc1)C(=O)CCl (stereo not given) | -0.442 |
| O=C(CCl)NC1CCC(C(F)(F)F)CC1 (stereo not given) | -0.454 |
| Cc1nnc(C(NC(=O)CCl)c2ccccc2)n1C (stereo not given) | 0.163 |
| Cc1nc(CN2CCCN(C(=O)CCl)CC2)no1.Cl | 0.0942 |
| O=C(CN1CCN(C(=O)CCl)CC1)Nc1cccc(F)c1 | -0.0714 |
| COc1ccc(-c2csc(NC(=O)CCl)n2)cc1 | -0.0511 |
| Cc1cccc(C)c1NC(=O)CCl | -0.289 |
| Cl.Cn1c(CNC(=O)CCl)nc2cccnc21 | -0.0826 |
| Cl.O=C(CCl)NCCc1ncc(F)cc1F | -0.31 |
